# Hit rate of the full screen: of about 310,000 compounds, about 14,000 (4.5%) showed an effect of 50% or more. The effect is printed as a negative number. This is one part of a sample in which strong results are shown more often than they occur.
# Molecular target: human ether-à-go-go-related gene (hERG) potassium channel (human, UniProt Q12809)
# Assay: primary screen, population patch clamp on CHO cells stably expressing hERG; higher = less effect of the substance
# 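Also: peak tail current of the secondary pulse compared with the same well before compound.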
# Sequence of human ether-à-go-go-related gene (hERG) potassium channel (Q12809 whole entry, looked up): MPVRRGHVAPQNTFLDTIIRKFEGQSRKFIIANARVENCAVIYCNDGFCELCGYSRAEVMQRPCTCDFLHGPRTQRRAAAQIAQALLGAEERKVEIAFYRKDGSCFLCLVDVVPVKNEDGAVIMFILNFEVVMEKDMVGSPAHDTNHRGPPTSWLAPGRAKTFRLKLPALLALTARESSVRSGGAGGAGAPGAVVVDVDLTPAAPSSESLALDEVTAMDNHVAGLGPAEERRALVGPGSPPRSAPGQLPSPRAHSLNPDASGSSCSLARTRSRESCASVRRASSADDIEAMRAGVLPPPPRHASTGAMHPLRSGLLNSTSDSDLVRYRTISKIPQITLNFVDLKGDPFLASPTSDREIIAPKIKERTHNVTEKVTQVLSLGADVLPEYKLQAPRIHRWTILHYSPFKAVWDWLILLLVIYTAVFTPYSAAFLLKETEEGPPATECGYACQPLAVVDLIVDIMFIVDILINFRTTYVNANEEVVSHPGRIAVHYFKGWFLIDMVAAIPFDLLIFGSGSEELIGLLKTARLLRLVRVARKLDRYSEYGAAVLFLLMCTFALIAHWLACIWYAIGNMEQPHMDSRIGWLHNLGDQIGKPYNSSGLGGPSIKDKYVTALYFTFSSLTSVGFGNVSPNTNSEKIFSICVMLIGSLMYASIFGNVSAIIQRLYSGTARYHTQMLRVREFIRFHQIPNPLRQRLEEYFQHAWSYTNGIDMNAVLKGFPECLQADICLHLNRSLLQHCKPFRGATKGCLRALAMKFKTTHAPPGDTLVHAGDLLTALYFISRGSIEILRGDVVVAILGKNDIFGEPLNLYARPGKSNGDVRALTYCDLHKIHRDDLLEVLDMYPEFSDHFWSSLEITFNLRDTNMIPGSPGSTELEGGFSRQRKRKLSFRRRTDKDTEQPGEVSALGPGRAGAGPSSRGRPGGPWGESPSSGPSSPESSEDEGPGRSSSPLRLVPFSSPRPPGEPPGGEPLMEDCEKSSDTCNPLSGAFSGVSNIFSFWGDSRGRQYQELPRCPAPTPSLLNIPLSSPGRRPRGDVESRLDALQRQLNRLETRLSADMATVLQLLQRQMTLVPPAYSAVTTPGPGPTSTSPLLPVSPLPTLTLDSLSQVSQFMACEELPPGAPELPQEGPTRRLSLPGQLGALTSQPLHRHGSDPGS
row,SMILES,"hERG current change (%, negative = inhibition) at 10uM [%]"
1,CC(C)c1ccc(-c2csc3ncnc(N4CCN(C)CC4)c23)cc1,-21.6
2,Cc1nc(-c2cccc(NC(=O)c3cccs3)c2)cs1,-23.3
3,O=C(Cn1c(=O)[nH]c2ccccc2c1=O)N1CCN(Cc2ccc3c(c2)OCO3)CC1,0.172
4,CN1CCC(OC(=O)c2cccc(Cl)c2)CC1.Cl,-8.64
5,CCCC(=O)N1CCN(c2nnc(-c3ccc(C)cc3)c3ccccc23)CC1,-81.1
6,COc1cccc(-c2noc(Cn3nc(C)c([N+](=O)[O-])c3C)n2)c1,-6.89
7,COC(=O)c1ccc2c(c1)C(C)(C)C(/C=C/c1ccc(O)cc1)=[N+]2C.[I-],-70.9
8,CC(C)C(CO)N1CCN(Cc2ccccc2)CCC1=O (stereo not shown),4.74
9,CN(CCOc1ccccc1)C(=O)c1cc(S(=O)(=O)N2CCCCC2)ccc1Cl,-42.7
10,O=C(c1cccc(F)c1)N1CCc2ccccc2C1,-7.14
11,Cc1ccc(C2(CCNCc3ccc(N(C)C)cc3)CCOC(C(C)C)C2)cc1 (stereo not shown),-64.1
12,O=C(NCc1ccc(F)cc1)N[C@@H](Cc1ccccc1)C(=O)O,7.44
13,CCNC(=O)c1sc2cc(C)ccc2c1Cl,-3.25
14,Cc1ccc(-c2nc(CSCC(=O)NCCCN3CCOCC3)c(C)o2)cc1,14.1
15,COc1ccc(C(=O)NC2=C(C#N)CCC2)cc1OC,9.08
16,O=C(CN1CCC(n2nnc3cc(F)ccc32)CC1)N1CCc2ccccc2C1,-58.1
17,O=C(NCCc1ccc(F)cc1)C(=O)NCC1CCCN1S(=O)(=O)c1ccccc1 (stereo not shown),-61.7
18,O=C(CCc1nc2ccccc2c(=O)[nH]1)N1CCN(C/C=C/c2ccccc2)CC1,-42.4
19,COc1ccc(-n2cnnc2SCC(=O)N2CCN(c3ccccc3)CC2)cc1,-36.2
20,CCN(CC(=O)Nc1ccccc1C(F)(F)F)C(=O)CCc1nc2ccccc2c(=O)[nH]1,12.5

row,SMILES,"hERG current change (%, negative = inhibition) at 10uM [%]"
1,COc1ccc(C2=NCC(CSc3nccc(=O)[nH]3)S2)cc1 (stereo not shown),1.52
2,CCCCn1nc(C(=O)NCC2COc3ccccc3O2)c2ccccc2c1=O (stereo not shown),-49.1
3,COc1ccc2[nH]c3c(=O)n(Cc4ccncc4)cnc3c2c1,-11
4,NNc1nnc2c3cc(F)ccc3n(Cc3ccccc3)c2n1,-22.4
5,CCN(CC)C(=O)c1c(NC(=O)c2ccccc2)sc(C)c1C,-6.01
6,COCC(=O)N1CCC(Oc2ccc(C(=O)NCc3cc(C(C)C)no3)cc2)CC1,-2.22
7,CS(=O)(=O)N(Cc1ccccc1)c1ccc(C(=O)Nc2ccc(C(N)=O)cc2)cc1,12.8
8,CC(C)c1ccc(C2N3CC4([N+](=O)[O-])CN2CC([N+](=O)[O-])(C3)C4(C)C)cc1 (stereo not shown),28.4
9,COc1ccccc1N1CCN(c2ncnc3sc(C)c(-c4ccccc4)c23)CC1,14.2
10,COc1ccc(-c2[nH]ncc2CN(C)Cc2cnccn2)c(OC)c1,14
11,CCOC(=O)C1CCN(c2nc3cc(OC)ccc3cc2C#N)CC1,-16
12,CSc1ccc(NC(=O)NCCCN2CCN(c3ccccc3F)CC2)cc1,-55.1
13,O=c1c2[nH]c3ccccc3c2ncn1CCN1CCOCC1,4.87
14,Cl.O=C(COc1ccc(Cl)cc1)NCCN1CCCC1,-40
15,N=c1c2c(ncn1Cc1ccco1)Oc1cc(O)ccc1C2c1ccccc1 (stereo not shown),-74.1
16,COc1ccccc1N1CCN(C(=O)CSc2nnc3n2C(C)(C)Cc2ccccc2-3)CC1,-37.4
17,CC(C)=C1C2CCC1C(C(=O)Nc1cc(C)cc(C)c1)C2C(=O)O (stereo not shown),14
18,CCOC(=O)c1ccc(NC(=O)c2nc[nH]c2C(=O)N2CCc3ccccc3C2)cc1,0.122
19,CCn1c(SCC(=O)Nc2ccc(C(=O)OC)cc2)nnc1-c1cccs1,-10.7
20,COc1ccc(-c2cnnc(N/N=C/c3ccc(OC)c(OC)c3)n2)cc1,-35.7
